In PubChem BioAssay (NCI) one finds growth data, which are given here for eight compounds.

Compounds without any hit were thinned out: in the full panel of roughly 83,000, 20% have a hit.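 Method: cells in 96-well plates; compound added at one concentration; 48 h incubation; percent growth measured; values under 10 scored active.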 A number with no mark means an inactive call. Activity calls are given as the source filed them.

Holding throughout (assay): NCI-60 one-dose screen, 48 h (100 = growth as untreated, 0 = no growth, -100 = all killed)
Holding throughout (settings): 10 µM unless noted

Assay [1] concerns HCT-15 colon.
Assay [2] has as its system HT29 colon.
The test system of assay [3] is SNB-75 CNS.
The test system of assay [4] is SNB-19 CNS.
The test system of assay [5] is U251 CNS.
In assay [6] the test system is PC-3 prostate.
Assay [7] deals with SK-MEL-5 melanoma.
Assay [8] relates to UACC-62 melanoma.
In assay [9] the test system is LOX IMVI melanoma.
Assay [10] relates to SK-MEL-28 melanoma.
Assay [11] deals with SK-MEL-2 melanoma.
Assay [12] concerns EKVX NSCLC.
Assay [13] deals with SN12C renal.
Assay [14] relates to UO-31 renal.
In assay [15] the test system is TK-10 renal.
In assay [16] the test system is ACHN renal.
In assay [17] the test system is CAKI-1 renal.
Assay [18] deals with A498 renal.
Assay [19] has as its system CCRF-CEM leukemia.
The subject of assay [20] is MOLT-4 leukemia.

Turning to `O=C(c1ccccc1)C(Br)C(Br)c1cccc([N+](=O)[O-])c1` (stereo not drawn), the growth is -26.6% (active) in assay [1]; -42.4% (active) in assay [2]; 80.9% in assay [3]; 82.4% in assay [4]; 17.7% in [5]; 67.4% in assay [6]. In addition, the growth was 77.1% in assay [7]; 81.4% in assay [8]; -79.4% (active) in [9]; 63.6% in assay [10]; 69.8% in assay [11]; 101% in assay [12]. Moreover, the growth is 67.1% in [13]; -74.8% (active) in assay [14]; -25.4% (active) in assay [15]; -87.9% (active) in assay [16]; -25.5% (active) in [17]; 48.2% in assay [18]. In addition, the growth in [19] is -15.7% (active); in [20] it was 3.67% (active).
On to `COc1ccc2c(c1)c(=O)oc1c(C)c(OCC(C)=O)ccc12`, for which the growth in assay [1] is 86.7%; in [2] it was 103%; in assay [3] it was 108%; in assay [4] it was 101%; in assay [5], 90%; in assay [6], 83.3%. For the same compound, the growth in assay [7] is 103%; in assay [8] it was 64.3%; in assay [9], 94.7%; in assay [10] it was 106%; in assay [11], 115%; in [12] it was 4.14% (active). Also, the growth was 94% in [13]; 98.3% in [14]; 82.7% in assay [15]; 97.2% in assay [16]; 92.1% in assay [17]; 90% in [18]. Moreover, the figures for the growth in assay [19] and in assay [20] were 99.7% and 92.9%, respectively.
In the case of `COc1cc(CNCCN2C(=O)c3ccc4c5c(ccc(c35)C2=O)C(=O)N(CCNCc2cc(OC)c(OC)c(OC)c2)C4=O)cc(OC)c1OC`, the growth is -66.2% (active) in assay [1]; -52.3% (active) in assay [2]; -98% (active) in assay [3]; -79.8% (active) in [4]; -68.1% (active) in assay [5]; -73.1% (active) in assay [6]. Moreover, the growth in assay [7] is -87.7% (active); in assay [8] it was -92.4% (active); in [9], -99% (active); in [10], -89.3% (active); in assay [11] it was -82.3% (active); in [12], -42% (active). Besides, the growth in assay [13] was -87.7% (active); in assay [14] it was -70.2% (active); in assay [15] it was -87.1% (active); in [16] it was -92.2% (active); in [17], -70% (active); in assay [18] it was -92.7% (active). The growth in assay [19] was -20.7% (active); in assay [20], -4.82% (active).
Take `O=C1C(Cl)=C(NCCCN2CCOCC2)C(=O)c2ccccc21`: the growth is 79.5% in assay [1]; 93.7% in assay [2]; 78.3% in assay [3]; 91.5% in assay [4]; 98.3% in assay [5]; 79.6% in assay [6]. Also, the growth in assay [7] is 67.5%; in assay [8], 94.8%; in assay [9], 54.2%; in assay [10], 104%; in assay [11], 104%; in [12], 112%. The growth in assay [13] is 82.8%; in assay [14], 61%; in assay [15], 131%; in assay [16], 108%; in assay [17], 102%; in [18], 110%. Besides, the growth was 90.9% in assay [19] and 88.4% in [20].
Take `Nc1cc(Br)c(-c2nnc(CCC(=O)c3nc4ccccc4[nH]3)o2)c(Br)c1`: the growth in assay [1] was 104%; in assay [2], 84.1%; in assay [3], 58.9%; in assay [4], 85.5%; in assay [5], 68.2%; in assay [6] it was 74.9%. Also, the growth in assay [7] was 47.7%; in [8], 55.6%; in [9], 44.7%; in [10], 65.4%; in assay [11], 34.3%; in [12] it was 95.6%. The growth is 95.4% in assay [13]; 47.4% in assay [14]; 101% in assay [15]; 102% in [16]; 90.5% in assay [17]; 71.7% in assay [18]. Further, in assay [20], the growth is 68.2%.
On to `Cn1cc(C(=O)NCCC(=N)N)cc1NC(=O)CN=C(N)N`, for which the growth in [1] is 111%; in assay [2], 107%; in assay [3] it was 88.9%; in assay [4], 101%; in assay [5] it was 98%; in assay [6], 92.5%. The growth in assay [7] was 101%; in assay [8], 98%; in assay [9] it was 97.5%; in assay [10], 92.6%; in assay [11] it was 105%; in assay [12] it was 103%. Also, the growth was 95.6% in assay [13]; 84% in assay [14]; 109% in assay [15]; 102% in assay [16]; 99.1% in assay [17]; 108% in assay [18]. Besides, the growth in [20] is 103%.
Consider `Cc1cc(O)cc2c1[C@H]1CC[C@]3(C)[C@@H](O)CC[C@H]3[C@@H]1C=C2`, for which the growth in [1] is 78.7%; in assay [2] it was 93.5%; in assay [3] it was 76.2%; in [4] it was 94.7%; in [5], 92.5%; in [6], 86.3%. The growth in [7] was 83.8%; in [8] it was 73.5%; in assay [9], 81.3%; in assay [10], 99.8%; in assay [11], 86.4%; in assay [12], 105%. In addition, the growth in assay [13] is 98.5%; in assay [14] it was 98.4%; in assay [15], 102%; in [16], 96.7%; in [17] it was 108%; in assay [18] it was 118%. In addition, the figures for the growth in [19] and in assay [20] were 69.4% and 79%, respectively.
`CC1SC(c2ccc(Cl)cc2)N(CCc2cccs2)C1=O` (stereo not drawn): the growth in assay [1] was 1.46% (active); in [2], -40.2% (active); in [3], -9.5% (active); in assay [4], 12.4%; in assay [5], -8.49% (active); in assay [6], -1.67% (active). Further, the growth in assay [7] was -99.2% (active); in assay [8] it was -46.3% (active); in [9], -85.2% (active); in assay [10] it was 8.16% (active); in assay [11], -72.8% (active); in assay [12] it was -12.5% (active). Further, the growth in [13] was -75.6% (active); in [14], 1.81% (active); in [15] it was -16.5% (active); in assay [16] it was -6.58% (active); in assay [17] it was -33.6% (active); in assay [18], -13.7% (active). Further, the figures for the growth in assay [19] and in assay [20] were 10.1% and -4.19% (active), respectively.
